Assay outcomes: PubChem, The Scripps Research Institute Molecular Screening Center
DAX1 inh-1: DAX1 (NR0B1) inhibition, primary screen; inhibition, % at 6.8 µM; HEK293T StAR-luciferase reporter, SF-1/DAX-1 repression relief; AID 652010; 370,000 tested, 1.1% active;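 active = inhibition above the mean over all tested compounds plus 3 SD, cut at about 3.6% in these data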;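 also: higher inhibition means more luminescence from relief of DAX-1 repression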
AHR activator: human AHR activation; 320,000 tested, 2.5% active; AHR-responsive luciferase reporter cells, luminescence; activation, % at 5 µM; AID 2796; in the data active = activation above about 47%
hcDAF12 agonist: H. contortus DAF-12 activation, primary screen. HEK293 hcDAF-12 lit1-tk-luc reporter, luminescence; 0% DMSO, 100% Δ7-dafachronic acid. activation, % at 6.8 µM. 370,000 tested, 1.4% active. AID 652067;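 active = activation above the mean of all tested compounds plus 3 SD, cut at about 5.5% in these data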
DAX1 inh-2: inhibitors of human orphan nuclear receptor DAX1 (NR0B1). P51843. inhibition, % at 6.75 µM. AID 504766. HEK293 Gal4-DAX1 luciferase reporter, luminescence. 340,000 tested, 0.99% active;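 active = inhibition above the mean over all tested compounds plus 3 SD, cut at about 4.2% in these data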;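 also: inhibition shows as a rise in luminescence from relieved DAX1 repression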
hgDAF-12 ag: agonists of H. glycines DAF-12 nuclear receptor | 370,000 tested, 1.8% active | HEK293 GAL4-hgDAF12 UAS-luciferase reporter, agonist luminescence; normalized to butyrate control | activation, % at 6.8 µM;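 active = activation above a cutoff set at the mean of all screened compounds plus 3 SD, cut at about 10% in these data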
ssDAF-12 act: activates DAF-12 receptor from parasite S. stercoralis; HEK293 ssDAF-12/GRIP1 lit1-tk-luc reporter, luminescence; % of 3 µM dafachronic acid response; activation, % at 6.8 µM; 370,000 tested, 1% active;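 active = activation above the mean over all tested compounds plus 3 SD, cut at about 0.9% in these data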
Of the large screens only hits and unclear results are named; the others gave an inactive call; ! = not confirmed by another sample. Rows were chosen to be rich in hits. Some 5.7% of all compounds tested hit in one or more screens of this group.

C#CCN(C[C@H]1[C@H](OC(=O)Nc2c(C)noc2C)[C@H](OC(=O)Nc2c(C)noc2C)CN(C(=O)OC(C)C)N1C(=O)OC(C)C)S(=O)(=O)c1ccc(C)cc1	none (no result: AHR activator, DAX1 inh-2)
CC1(CCc2ccccc2)NC(=S)N(c2ccc(Cl)cc2)N1 (stereo unspecified)	AHR activator 54.5
Cc1ccc(-n2c(=S)[nH]c3c(oc4ccccc43)c2=O)cc1	none
O=C(O)c1cc(S(=O)(=O)Nc2ccc(OCc3ccccc3)cc2)ccc1Br	none
COc1cc(/C=C/C(=O)OCC(=O)N2CCCC2)ccc1OCC#N	none
COc1ccc(OC)c(Nc2nc(-c3sc(NC(=O)c4ccccc4)nc3C)cs2)c1	AHR activator 55 (no result: DAX1 inh-1, hcDAF12 agonist, DAX1 inh-2, hgDAF-12 ag, ssDAF-12 act)
CCOc1ccc(OCC)c(NC(=O)CCNS(=O)(=O)c2cc(Br)cnc2N)c1	none
Cc1cc2cc(OCC(=O)O)ccc2n1C	none
Nc1ccc(C(=O)O)c(O)c1	hgDAF-12 ag 11!
Cc1nc(N)sc1-c1csc(Nc2ccc(Cl)cn2)n1	AHR activator 76
O=C(O)c1ccc(NC(=O)c2ccccc2NC(=O)c2ccccc2Cl)cc1	DAX1 inh-2 4.5
Cc1ccc(S(=O)(=O)NCC(c2ccco2)N2CCc3ccccc3C2)cc1 (stereo unspecified)	none
COc1ccc(N2CC(C(=O)Nc3nnc(SCC(=O)N4CCOCC4)s3)CC2=O)cc1 (stereo unspecified)	none
CC(C)N=c1c([N+](=O)[O-])nn(C)n1O	none
Cc1nn(-c2ccccc2)c2nc3c(cc12)C(=O)CCC3	AHR activator 55.0
CN(C)CCCN1C(=O)c2oc3ccc(F)cc3c(=O)c2C1c1cccnc1 (stereo unspecified)	hgDAF-12 ag 11.3
Cc1csc2ncc(C(=O)NCc3ccccn3)c(=O)n12	AHR activator 47
COc1cccc(C(=O)OCC(=O)c2c[nH]c3ccccc23)c1OC	none
CCC(C)(C(=O)NC1CCCCC1)N(C)C(=O)c1ccccn1 (stereo unspecified)	hcDAF12 agonist 6.1
Cc1ccnc(NC(=O)CCCOc2cc(=O)n(C)c3ccccc23)c1	DAX1 inh-2 7.0
CCOC(=O)/C=C(\C)N1N=C(c2ccccc2)CC1c1ccccc1 (stereo unspecified)	hcDAF12 agonist 6.7
Cc1onc(-c2ccccc2Cl)c1C(=O)N1CCCCC1C (stereo unspecified)	none
CCn1cnc2sc(C(=O)Nc3ccccc3OC)c(C)c2c1=O	AHR activator 68
Cc1cc2cccc(C)c2nc1SCC(=O)NNC(=O)c1ccco1	AHR activator 52
CC(=O)NCCCNc1ccc([N+](=O)[O-])cc1	hcDAF12 agonist 6.1
CC(C)N1CCN(c2ccc(S(=O)(=O)N3CCOCC3)cn2)CC1	none (no result: AHR activator)
Cc1ccc(NC(=O)Nc2cccc3ccccc23)cc1	none
O=C(Cn1c(CCCO)nc2ccccc21)Nc1ccccc1-c1ccccc1	none
Cc1ccc(CNC(=O)c2cccc(OCc3c(C)noc3C)c2)cc1	DAX1 inh-2 6.8
COc1cc(N2CCOCC2)ncn1	DAX1 inh-2 4.8
N=C1C(=O)OCC1c1ccccc1NC(=O)c1ccc(F)cc1 (stereo unspecified)	none
Cc1ccc(-c2cc(C(=O)N/N=C/c3c(C)nn(C)c3C)c3ccccc3n2)cc1C	AHR activator 61
C=CCCC(=O)N1C[C@H]2CON(C)[C@H]2C[C@H]1c1cccc(Br)c1	none (no result: AHR activator)
CN(C)CC[n+]1ccc(C(=O)c2ccccc2)cc1	DAX1 inh-2 5.1
Cc1ccc(C)c(-n2nnnc2SCC(=O)NNC(=O)c2ccco2)c1	none
CNC(=O)C1=C(C)Nc2nc3ccccc3n2C1c1ccc(F)cc1 (stereo unspecified)	none
COc1ccc(/C=N/NC(=O)CN2CCCc3ccccc32)c(OC)c1	hcDAF12 agonist 5.8
CCCOC(=O)C1=C(C)N(C)C(=O)NC1c1cc2c(cc1[N+](=O)[O-])OCO2 (stereo unspecified)	AHR activator 60
CCN(CC)CCCNC(=O)CC1Oc2ccccc2NC1=O (stereo unspecified)	none (no result: AHR activator, DAX1 inh-2)
CCCCn1c2ccc(C)cc2c2nnc(SCCN3CCCCC3)nc21	none (no result: AHR activator)
CC(=O)Nc1ccc(NC(=O)CSc2ccc(C(F)(F)F)cc2[N+](=O)[O-])cc1	none
CC(=O)CC[C@H]1CC[C@]2(CCCN(C(=O)C(C)(C)C)C2)O1	ssDAF-12 act 2.2 (no result: AHR activator, DAX1 inh-2)
Cc1ccc(-c2nc3cnccn3c2Nc2ccc3c(c2)OCO3)cc1	AHR activator 55.7
Cc1cnc(C(=O)N(c2ccc(N3CCOCC3)cc2)C2C(=O)Nc3ccccc3N=C2c2ccc3c(c2)OCO3)cn1 (stereo unspecified)	none (no result: AHR activator, DAX1 inh-2)
COC(=O)c1scc(C)c1NC(=O)c1ccc(Cl)cc1	none (no result: DAX1 inh-1, hcDAF12 agonist, hgDAF-12 ag, ssDAF-12 act)
O=C(Nc1nc2ccccc2[nH]1)C1CC1	none
COc1cccc(-c2nc(CS(=O)(=O)CC(=O)N3CCOCC3)c(C)o2)c1	none
O=C(O)c1cccc2c1-c1ccc([N+](=O)[O-])cc1C2=O	none (no result: AHR activator)
CCCC/C(O)=C1\C(=O)CC(C)(C)CC1=Nc1ccc(N)cc1	DAX1 inh-2 6.0
COc1cc2c(cc1NC(=O)C(C)N1CCN(S(=O)(=O)c3ccccc3[N+](=O)[O-])CC1)oc1ccccc12 (stereo unspecified)	hcDAF12 agonist 6.0
CC(=O)NN1CCc2cc3ccc(C)cc3nc21	none
O=C(Nc1ccc(C(F)(F)F)cc1)c1ccccc1Br	none
COc1cc(NC(=O)c2c(F)c(F)c(F)c(F)c2F)c(OC)cc1Cl	none
CCc1ccc(C(=O)Nc2ccc3c(c2)n(C)c(=O)n3C)cc1	DAX1 inh-2 5.9
Nc1sc(-c2ccccc2)cc1C(=O)NCCc1ccc(Cl)cc1	none (no result: AHR activator, DAX1 inh-2)
CCN1C[C@@H]2[C@@H]3C(=O)N(Cc4ccccc4)C(=O)[C@@H]3[C@](C)(C1=O)N2C(=O)c1ccc(C(F)(F)F)cc1	none (no result: AHR activator)
COc1ccc(-c2nc3ccccn3c2CN2CCN(c3ccccc3F)CC2)cc1	DAX1 inh-2 4.4
O=c1[nH]c(-c2ccccc2)cnc1-c1ccccc1	hgDAF-12 ag 11 (no result: DAX1 inh-2)
CC1=NN(C(N)=S)C(=O)C1N=Nc1ccccc1C (stereo unspecified)	AHR activator 57
COC(=O)N/N=C/c1cn(Cc2c(Cl)cccc2Cl)c2ccccc12	AHR activator 64
Brc1ccc(/C=N/Nc2nc3ccccc3o2)cc1	hcDAF12 agonist 5.9, hgDAF-12 ag 12, ssDAF-12 act 1.9
Cc1ccc(NC(=O)COC(=O)CN2C(=O)C3CCCCC3C2=O)cc1S(=O)(=O)N1CCOCC1 (stereo unspecified)	none
NNC(=O)c1ccc(COc2ccc(Br)cc2)o1	AHR activator 78
Cc1sc2nc(C3CCCCC3)nc(SCC(=O)N3CC(=O)Nc4ccccc43)c2c1C	ssDAF-12 act 1.2
CC(C)(C)c1ccc(OCC(=O)NCC(c2cccs2)N2CCOCC2)cc1 (stereo unspecified)	DAX1 inh-1 4.3
c1ccc(-c2csc3ncn4nnnc4c23)cc1	ssDAF-12 act 1.0
CCCN(CC1CC1)C(=O)c1oc(=O)c2ccccc2c1-c1ccc(C)cc1	none (no result: AHR activator, DAX1 inh-2)
